Results filed as inconclusive are left out. Where a structure was tested more than once in an assay, its records may differ in their call. Activity calls are given as the source filed them. Rule for the calls: active = hit-call score of the fitted dose curve at least 0.9, where 1 is the maximum; inconclusive = response in the unintended direction; inactive = score below 0.9.

This assay is described as follows: CCTE_Simmons_CellTiterGLO_HEK293T: Viability Assessment in CCTE's Assays for Thyroperoxidase (TPO) Inhibition, Simmons Lab (AID 2283665).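 For AC50: cells exposed to compound for 24 h before readout; actives reduce ATP signal below DMSO vehicle meaning cytotoxicity.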 Here is the method:
CCTE_Simmons_CellTiterGLO_HEK293T is a cell-based, single-readout assay that uses HEK293T, a human kidney cell line, with measurements taken at 24 hours after chemical dosing in a 384-well plate.CCTE_Simmons_CellTiterGLO_HEK293T is the assay component measured from the CCTE_Simmons_CellTiterGLO_HEK293T assay. It is designed to make measurements of ATP content, a form of viability reporter, as detected with bioluminescence signals by Luciferase-coupled ATP quantitation technology. This is a secondary cytotoxicity assay to CCTE_Simmons_AUR_TPO to estimate a cellular tolerance limit.Data from the assay component CCTE_Simmons_CellTiterGLO_HEK293T was analyzed at the endpoint, CCTE_Simmons_CellTiterGLO_HEK293T, in the positive analysis fitting direction relative to DMSO as the negative control and baseline of activity. Using a type of viability reporter, measures of ATP content for loss-of-signal activity can be used to understand the viability. This assay was run in parallel with aeid 1508 as a means of indicating the range of chemical cytotoxicity or reactivity. To generalize the intended target to other relatable targets, this assay endpoint is annotated to the cell cycle intended target family, where the subfamily is cytotoxicity.
Human HEK293T cells (GenHunter; Nashville, Tennessee) were seeded overnight in 384-well, solid white assay plates (Greiner, BioExpress) at a density of 10 000 cells per well in 65 ul Dulbecco's Modified Eagle Medium (Life Technologies; Carlsbad, California) supplemented with 1% fetal bovine serum (HyClone; Logan, Utah). Test compounds were administered using the HDRT as described earlier to achieve a 0.5% final DMSO concentration. Cells were then incubated at 37C for 24 hr in a humidified 5% CO2 incubator. Cell Titer Glo (Promega; Madison, WI) reagent (25 ul) was then added by the BioTek MicroFlo and microplates were incubated at room temperature in the dark for 20min. Plates were read on a plate reader (FLUOStar Optima) using an endpoint luminescence protocol (top read). Three biological replicates of technical singles were run for every chemical concentration tested. A titrated range of DCNQ served as a positive control on each plate of the cytotoxicity screening assay.Test chemicals were administered as a titrated series of 8 concentrations from 5 nM up to 87.5 uM [final] for 24 hours prior to single endpoint detection. Three biological replicates of technical singles were run for every chemical concentration tested. Dimethylsulfoxide [DMSO] was used as the vehicle control. Dichlone [DCNQ] was used as the positive control and was administered as a titrated series of 8 concentrations from 1 nM up to 100 uM [final].
In general terms: In ATP-based viability assays light output follows the ATP content of the culture.
As a reminder, the AC50 is the concentration at which the activity in the assay is half-maximal. Regarding `N[C@@H](Cc1cc(I)c(Oc2ccc(O)c(I)c2)c(I)c1)C(=O)O`, the AC50 is 43.8 µM (active).

On to `O=C(Nc1ccc([N+](=O)[O-])cc1Cl)c1cc(Cl)ccc1O`, for which the AC50 is 5.34 µM (active).

In the case of `CCCCOCCOCCOCc1cc2c(cc1CCC)OCO2`, the outcome was inactive.

Consider `CC(C)(c1ccc(O)cc1)c1ccc(O)cc1`, for which the result was inactive.

In the case of `c1ccc(Nc2ccccc2)cc1`, the AC50 was 89.8 µM (active).

Regarding `Oc1ccc(C(c2ccc(O)cc2)C(Cl)(Cl)Cl)cc1`, the AC50 was 28.8 µM (active).

For `N#CSCSc1nc2ccccc2s1`, the AC50 was 9.18 µM (active).

As for `CCCOC(=O)c1ccc(C(=O)OCCC)nc1`, the molecule was called inactive.

For the molecule `CCOC(=O)C(C)Oc1ccc(Oc2nc3ccc(Cl)cc3o2)cc1` (stereo not drawn), the molecule was called inactive.

For the molecule `O=C(c1ccc(O)cc1O)c1ccc(O)cc1O`, the outcome was inactive.

With `S=C(S)NCCNC(=S)S.[Mn+2].[S-]C([S-])=NCCN=C([S-])[S-].[Zn+2]`, the call was inactive.

Consider `CSC(=O)c1cccc2nnsc12`, for which the outcome was inactive.

On to `CC(C)CCCCCCc1ccc(O)cc1`, for which the AC50 was 6.47 µM (active).

The values are drawn from PubChem BioAssay (EPA / NIEHS).
